We go through 56 compounds from ChEMBL document CHEMBL3988442, “University of Dundee, Small-Polar-MMV Screening Library” (2021).

The whole screen tested about 69,000 compounds, of which about 420 (0.61%) showed an effect of 50% or more. Many of the other results were omitted from the sample, so strong results are more common in it than they were.

For this assay, the target named is T1, Histidine--tRNA ligase (Leishmania infantum) (UniProt A4I591).
T1 sequence (whole entry): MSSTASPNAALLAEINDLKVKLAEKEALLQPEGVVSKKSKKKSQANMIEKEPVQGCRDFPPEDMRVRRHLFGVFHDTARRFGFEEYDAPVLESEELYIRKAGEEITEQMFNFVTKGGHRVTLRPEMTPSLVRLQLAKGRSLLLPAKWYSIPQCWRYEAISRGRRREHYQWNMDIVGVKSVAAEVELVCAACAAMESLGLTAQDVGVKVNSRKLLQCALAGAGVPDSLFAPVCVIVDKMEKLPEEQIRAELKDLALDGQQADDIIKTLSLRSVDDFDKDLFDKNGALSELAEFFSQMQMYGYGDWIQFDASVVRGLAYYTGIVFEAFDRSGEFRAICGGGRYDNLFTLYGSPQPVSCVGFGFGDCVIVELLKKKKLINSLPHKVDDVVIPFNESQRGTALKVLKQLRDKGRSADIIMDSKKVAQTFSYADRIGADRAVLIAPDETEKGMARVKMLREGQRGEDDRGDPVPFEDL
Kind of assay: Leishmania infantum Histidine tRNA synthetase (LdHisRS). Particulars: 30 µM. Further details: scale not given: in the data most compounds retested in dose-response had high values. It is filed as functional.
For the compound `CCCN(C(=O)c1ccc(-n2ccnn2)cc1)c1cccnc1`, the Percent Effect came out at 11.1%.
In the case of `O=C(Nc1cnccn1)[C@H]1COC[C@H]2CN(c3ncc(F)cn3)C[C@H]21`, the Percent Effect came out at 18.8%.
Consider `COc1ccccc1CN1C(=O)O[C@@H]2CN(Cc3cccc(C)n3)C[C@@H]21`, for which the Percent Effect is -1.67%.
With `Cc1cccc(N2Cc3nc(=O)n(Cc4cccc(F)c4)n3C2=O)c1` the figure was 14.1%.
With `O=C(Cc1cnc(-c2c(Cl)cccc2Cl)s1)N1CCOCC1` the figure was 64.8%; with `O=C(c1ccco1)N1C[C@H]2CCCN(Cc3ccc(F)cc3)[C@H]2C1`, 10.9%.
As for `O=C([C@H]1C[C@H]2OCC[C@H]2N(Cc2ccco2)C1)N1CCCO1`, the Percent Effect turned out to be 22.2%.
With `COCCCN1C(=O)CC[C@H]2CN(Cc3ncc[nH]3)CC[C@H]21` the figure was -49.3%; with `CCCc1ccc(CN2CCN(c3ncccn3)[C@@H]3CS(=O)(=O)C[C@@H]32)o1`, 13.2%.
As to `O=C(c1cnccn1)N1CCN2C[C@H](OCc3ccccc3)C[C@H]2C1`, the Percent Effect amounted to 15.1%.
Then `Cc1nc(CN2CCc3nc(NC(C)C)nc(C)c3C2)cs1`, with 47.9%; and `O=C(c1cnccn1)N1C[C@@H]2[C@@H](C1)OCC(=O)N2CC1CCCC1`, with -944%; and `O=C(NCC1CCCO1)c1nc2c(s1)CCCN2CC1CC1` (stereo unspecified), with 29.2%.
With `CNc1nc(C)c(-c2nc(-c3c(C)ncc4c3CCNC4)no2)s1` the figure was 7.79%.
Then `Cc1noc(C)c1CNc1c(N2CCCC2)cccc1N1CCCC1`, with 84%; and `COCCN1C[C@@H]2CCCO[C@@H]2[C@H](NC(=O)c2cnccn2)C1`, with 11.3%; and `CN(Cc1ccco1)[C@@H]1CN(C(=O)c2cnccn2)C[C@@H]2CCCO[C@@H]21`, with 11.3%.
Take `CC(=O)N1CCO[C@@H]2CN(Cc3ccccc3Cl)C[C@@H]2C1`: the Percent Effect came to 11.7%.
With `COc1ccsc1C(=O)Nc1cc(CN2CCOCC2)ccc1C` the figure was -11.1%; with `O=C1CC(c2ccc(C(=O)O)cc2)c2ncn(-c3ccc(F)cc3)c2N1` (stereo unspecified), 81.7%.
Then `O=C(NC1CC(F)(F)C1)[C@]12COC[C@H]1CN(Cc1ccccc1)C2`, with 24%; and `Cc1nc(-c2ccco2)ccc1C(=O)N1CCc2nnc(N)cc2C1`, with 2.63%; and `Nc1cccnc1N1CCN(c2ccccc2)CC1`, with 8.33%.
With `CC(Nc1nc(-c2ccccc2)nc2c1CCNCC2)c1cccnc1` (stereo unspecified) the figure was 16.4%.
For `CC(C)C1CCCN1C(=O)Nc1ccc(=O)n(C)c1` (stereo unspecified), the Percent Effect came to 119%.
In the case of `c1cnc(N2CCO[C@H]3[C@H](OCc4cccnc4)CC[C@@H]32)nc1`, the Percent Effect is -9.73%.
On to `O=C(NCc1cccs1)[C@H]1CC[C@@H]2[C@@H](CCN2Cc2ccoc2)O1`, for which the Percent Effect was determined as 12.5%.
In the case of `NCC(c1ccc(Cl)cc1)N1CCc2sccc2C1` (stereo unspecified), the Percent Effect turned out to be 13.7%.
In the case of `Nc1nccc(C2CN(Cc3ccc(-c4ccccc4C(=O)O)o3)C2)n1`, the Percent Effect turned out to be 54.9%.
Regarding `CC(C)(C)c1cc(NC(=O)CN2CCn3c(nnc3C3CC3)C2)on1`, the Percent Effect came to 1.79%.
Then `CCc1ccccc1OCCN(C)C(=O)CN1CCCC1`, with 22.2%.
With `Cc1noc(CN2C[C@H]3CC[C@@H]2CN(C2Cc4ccccc4C2)C3)n1` the figure was 20.4%; with `Cc1cc2nc(SCC(=O)N3CCCC3)n(C)c(=O)c2[nH]1`, 5.26%.
Then `COCCN1CCCn2cnc(CNC3CCCC3)c2C1`, with 77.8%; and `CC1(C)[C@H]2CC=C(CN3CCCn4nc(CNS(C)(=O)=O)cc4C3)[C@@H]1C2`, with 10.6%.
With `Cc1nn(C)c(C)c1-c1cc(-c2cnn(C)c2C2CC2)c(C#N)c(N)n1`, the Percent Effect worked out at 19%.
Then `CNc1nc2c(s1)C(c1ccc(F)cc1Cl)CC(=O)N2` (stereo unspecified), with 7.5%.
For the compound `Cc1c(CN2CCCCC2)c(O)n(CCCO)c(=O)c1C#N`, the Percent Effect was found to be 45.4%.
With `COc1ccc2c(c1)CC(NCc1cccc(OCC(N)=O)c1)CC2` (stereo unspecified) the figure was 59%; with `CC(C)Oc1ccccc1C1CC(=O)Nc2c1cnn2C` (stereo unspecified), -14.3%; with `CN(C)C(=O)CO[C@H]1CN(Cc2ccc3c(c2)OCO3)[C@@H]2COC[C@H]12`, 13.2%.
For `Cn1ccnc1Sc1ccc(S(N)(=O)=O)cn1`, the Percent Effect came to 10.3%.
Turning to `Cc1c(CN2CCOCC2)c(O)n(CCc2ccccc2)c(=O)c1C#N`, the Percent Effect is 60.5%.
With `CC(C)CS(=O)(=O)N1C[C@H]2C[C@H](C(=O)NCc3ccccc3)[C@@H](C1)O2` the figure was 5.83%.
With `CCn1nc2c(cc1=O)CN(CC1CCCCO1)CC2` (stereo unspecified) the figure was 0%; with `CN1CC[C@@H]2[C@@H](CO[C@H]2CNC(=O)c2nccn2C)C1`, 16%; with `Cc1nnc(NC(=O)CN2CCc3nn(C)c(=O)cc3C2)s1`, 9.62%.
As to `N#Cc1ccc(N2CCCC3(CCN(c4cccnc4)CC3)C2)cc1`, the Percent Effect came to 51.4%.
`Cc1ccc(CN2CCN(C(=O)C3CCC3)[C@@H]3CS(=O)(=O)C[C@@H]32)cc1C`: the Percent Effect amounted to 20.6%.
Then `Cc1cccc(CN2CCS(=O)(=O)[C@@H]3CCN(C(=O)C4CC4)CC[C@@H]32)n1`, with 5.26%; and `Cc1nccn1-c1cccc(C2CCCN(C(=O)c3cc[nH]n3)C2)n1` (stereo unspecified), with 17.1%; and `COCCN1C(=O)[C@H]2CC[C@@H]1CN(Cc1nnc(C3CC3)o1)C2`, with -2.04%.
With `O=S(=O)(N1CCCC1)N1CC[C@H](c2ccccc2)[C@H]2NCCCC[C@H]21` the figure was 26.3%.
Then `COc1cccc(CN2CC3(CCNCC3)CCC2=O)c1OC`, with 8.57%; and `Cc1ccc(-c2nnc(CN3CCc4cnc(C)nc4C3)o2)cc1`, with 40%; and `CC(O)c1cccc(-n2c(CCC(=O)O)nc3ccccc32)c1` (stereo unspecified), with 40%.
